We go through twelve compounds from PubChem BioAssay (NCATS).

Unmarked numbers belong to inactive results. Results filed as inconclusive are left out. Activity calls are given as the source filed them. The call rests on the fitted dose curve; in most records, active means well fitted curve in the direction sought with a large enough effect; inconclusive means small, poorly fitted or top-dose-only effect, or another doubt; inactive means no such curve, though single readings can be large; an effect the other way counts as inactive or inconclusive.

In experiment [1] the target is Furin (Homo sapiens) (UniProt P09958). Kind of experiment: Furin counterscreen qHTS for Zika virus inhibitors (AID 1347149). Further: nearly all actives have a fitted effect of over 70% in size. Further: potency means the concentration at half of the fitted maximal effect. In outline:
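Fluorogenic cleavage of BOC-RVRR-AMC (2 microM final, Km ~15 µM) was monitored (ex 340, em 450 nm) at 37C after 15 min RT preincubation of 5 nM furin with compounds in HEPES pH 7.0 buffer with CaCl2 and Triton X-100. Percent inhibition was fitted to a 4-parameter Hill curve.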

Experiment [2] relates to Zika virus NS2B-NS3 protease (linked construct). Description: Confirmatory screen NINDS AMC qHTS for Zika virus inhibitors (AID 1347152). Further: nearly all actives have a fitted effect of over 70% in size. Further: potency means the concentration at half of the fitted maximal effect. The gist of the method: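 Enzyme (1 nM, linked construct) was preincubated with compound for 15 minutes at room temperature in 10 mM Tris-HCl pH 8.0 with 0.01% Tween 20. Bz-Nle-Lys-Arg-Arg-AMC was then added to 10 microM, and AMC fluorescence was recorded immediately and after 15 minutes.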
(In general: qHTS replaces the single test concentration by a dilution series.)

Experiment [3] in a line: ZIKV-mCherry secondary qHTS for Zika virus inhibitors (AID 1347158). Further: top concentration of the series differs between compounds. The gist of the method:
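Vero cells, 5,000/well, plated overnight at 37 °C, then compound added and infected with recombinant ZIKV-mCherry at MOI 1 for 48-72 h. PFA-fixed, Hoechst nuclear stain, high-content imaging; cells with mCherry intensity above 450 RFU scored infected, reported as percent infection.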

Experiment [4] deals with Zika virus NS2B-NS3 protease (linked construct). Description: 384 well plate NINDS Rhodamine confirmatory qHTS for Zika virus inhibitors (AID 1347164).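 Further: fluorescence from protease cleavage of Ac-LKRR-rhodamine 110 substrate; nearly all actives have a fitted effect of over 65% in size.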 Further: potency means the concentration at half of the fitted maximal effect. In outline:
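Enzyme (final 5/30/60 nM) + cpd (DMSO), ~15 min; add Ac-LKRR-Rd 10 microM final; 25 min RT, dark; FI ex 485/em 538; normalized to no-enzyme, no-inhibitor ctrls; aprotinin intraplate ctrl.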

Experiment [5] is described as follows: Tertiary RLuc qRT-PCR qHTS assay for Zika virus inhibitors (AID 1347169). Further: nearly all actives have a fitted effect of over 55% in size. Further: potency means the concentration at half of the fitted maximal effect. In outline: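 Vero, 1,000 cells/well, o/n 37 C; cpd pinned in DMSO; ZIKV-RLuc Cambodian, MOI 1-2, 48-72 h 37 C; live-cell RLuc substrate, lum read at 1-1.5 h.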
Background: Real-time PCR tracks product formation cycle by cycle.

The subject of experiment [6] is Zika virus NS2B-NS3 protease. Kind of experiment: Primary screen GU AMC qHTS for Zika virus inhibitors (AID 1347154). Further: nearly all actives have a fitted effect of over 70% in size. The gist of the method: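 Fluorogenic AMC-substrate cleavage by noncovalent NS2B-NS3 protease complex (25 nM, pH 8.0 Tris buffer with Tween 20) followed for 15 minutes at room temperature (~20% conversion). Percent inhibition from ex340/em450 signal change, fitted by 4-parameter Hill equation.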

Experiment [7] is described as follows: Confirmatory screen GU Rhodamine qHTS for Zika virus inhibitors qHTS (AID 1347157). Further: nearly all actives have a fitted effect of over 70% in size. Further: potency means the concentration at half of the fitted maximal effect. The gist of the method: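 A qHTS format was used, with compound concentrations ranging up to 114 microM. Each compound was preincubated with 25 nM NS2B-NS3 protease, and the substrate was then added at 1.5 microM. Curves were fitted with a 4-parameter Hill model.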
A short description of experiment [8]: Confirmatory screen NINDS Rhodamine qHTS for Zika virus inhibitors (AID 1347161). Further: potency means the concentration at half of the fitted maximal effect; nearly all actives have a fitted effect of over 60% in size. In outline:
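Each compound, titrated, sat 15 min with 25 nM linked protease before 1.5 microM Rhodamine110 substrate went in. Fluorescence gain over the next 15 min, in pH 8.0 Tris with Tween 20, gave Hill-fitted curves.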

Experiment [9] has as its system Zika virus NS2B-NS3 protease (linked). Kind of experiment: 384 well plate NINDS AMC confirmatory qHTS for Zika virus inhibitors (AID 1347163). Further: nearly all actives have a fitted effect of over 50% in size. Further: potency means the concentration at half of the fitted maximal effect. In outline:
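Linked protease 5/30/60 nM final; cpds up to 1 mM final, ~15 min preinc. Substrate Ac-VKTGKR-AMC 30 microM final. RT, dark, 25 min; FI ex 355/em 460; normalized to no-enzyme/no-inhibitor ctrls.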

Experiment [10] has as its system Zika virus NS2B-NS3 protease (unlinked complex). Kind of experiment: Confirmatory screen GU AMC qHTS for Zika virus inhibitors (AID 1347153). Further: nearly all actives have a fitted effect of over 70% in size. The gist of the method:
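Compounds were preincubated 15 min at room temperature with 25 nM noncovalent NS2B-NS3 protease at pH 8.0; AMC substrate added at 10 microM and 15-min fluorescence gain (340/450 nm) converted to percent inhibition, fitted 4-parameter.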

Experiment [11] has as its target Cytochrome P450 3A4 (Homo sapiens) (UniProt P08684). Description: qHTS Assay for Inhibitors and Substrates of Cytochrome P450 3A4 (AID 884). Further: series mostly up to about 57 µM; nearly all actives have a fitted effect of over 50% in size. The gist of the method: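 20 nM human CYP3A4 with 25 uM Luciferin-PPXE (at KM) in 200 mM KPO4, preincubated 10 min with compound; NADPH regeneration started a 60 min RT reaction. Luciferin detected by luminescence, normalized to 57 uM ketoconazole as full inhibition.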

Experiment [12] can be described thus: Confirmation and Secondary Assay for Modulators of Hemoglobin Beta Chain Splicing at IVS2 654 locus (AID 910).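 Further: HeLa cells stably carrying EGFP split by mutant beta-globin IVS2-654 intron; per-well total GFP intensity by laser scanning cytometry after 2-day treatment.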 The gist of the method: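 Readout: per-well total peak green fluorescence (488 nm ex, 500–520 nm em) from objects 5–250 µm, reflecting correct splicing of an EGFP-654 reporter. Compounds were applied for 2 days at 37 °C to overnight-plated HeLa EGFP-654 cells; controls were DMSO and 500 nM IVS2-654 PNA.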

Experiment [13] in a line: Confirmation and Secondary Assay for Modulators of Hemoglobin Beta Chain Splicing at IVS2 705 locus (AID 930).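 Further: HeLa cells stably expressing the EGFP-705 splicing reporter; GFP fluorescence per well restored by corrected splicing of the IVS2-705 intron in EGFP; series mostly up to about 46 µM.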 In outline: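 HeLa EGFP-705 reporter; 500 cells/well, o/n 37C 5% CO2; cpd 2 d; 488 ex/500-520 em laser scan; total peak GFP intensity/well. Ref: 500 nM […] antisense PNA.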
A short description of experiment [14]: Vero cells viability qHTS for Zika virus inhibitors (AID 1347167). In outline:
(§1)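 Compounds were tested in concentration series on cells grown in DMEM containing 4% FBS. After 24 to 48 hours, cellular ATP was measured by luminescence with CellTiter Glo.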

The nature of experiment [15]: HepG2 cells viability qHTS for Zika virus inhibitors (AID 1347168). The gist of the method: as §1

Furin (Homo sapiens), sequence (P09958 whole entry, looked up): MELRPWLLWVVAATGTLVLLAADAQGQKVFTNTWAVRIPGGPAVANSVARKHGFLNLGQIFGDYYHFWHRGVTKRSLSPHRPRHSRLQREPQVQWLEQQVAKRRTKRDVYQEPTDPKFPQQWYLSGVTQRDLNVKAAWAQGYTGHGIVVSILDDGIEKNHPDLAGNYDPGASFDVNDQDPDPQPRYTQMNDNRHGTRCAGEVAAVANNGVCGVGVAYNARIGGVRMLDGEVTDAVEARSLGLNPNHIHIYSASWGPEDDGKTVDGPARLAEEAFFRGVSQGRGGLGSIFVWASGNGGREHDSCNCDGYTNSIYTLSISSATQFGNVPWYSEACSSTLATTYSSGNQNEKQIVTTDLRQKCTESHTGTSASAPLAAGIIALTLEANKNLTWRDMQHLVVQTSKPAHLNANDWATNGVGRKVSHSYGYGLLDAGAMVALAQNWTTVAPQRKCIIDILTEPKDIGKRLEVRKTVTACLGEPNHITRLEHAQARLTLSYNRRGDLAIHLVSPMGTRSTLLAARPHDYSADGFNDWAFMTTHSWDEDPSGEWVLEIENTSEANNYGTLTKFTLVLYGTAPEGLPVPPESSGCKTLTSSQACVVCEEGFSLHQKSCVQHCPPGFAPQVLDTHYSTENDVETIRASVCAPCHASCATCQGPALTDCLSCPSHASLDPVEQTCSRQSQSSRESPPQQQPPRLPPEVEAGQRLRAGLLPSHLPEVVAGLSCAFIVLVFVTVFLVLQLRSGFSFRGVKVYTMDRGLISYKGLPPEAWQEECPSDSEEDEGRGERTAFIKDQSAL
Cytochrome P450 3A4 (Homo sapiens), sequence (P08684 whole entry, looked up): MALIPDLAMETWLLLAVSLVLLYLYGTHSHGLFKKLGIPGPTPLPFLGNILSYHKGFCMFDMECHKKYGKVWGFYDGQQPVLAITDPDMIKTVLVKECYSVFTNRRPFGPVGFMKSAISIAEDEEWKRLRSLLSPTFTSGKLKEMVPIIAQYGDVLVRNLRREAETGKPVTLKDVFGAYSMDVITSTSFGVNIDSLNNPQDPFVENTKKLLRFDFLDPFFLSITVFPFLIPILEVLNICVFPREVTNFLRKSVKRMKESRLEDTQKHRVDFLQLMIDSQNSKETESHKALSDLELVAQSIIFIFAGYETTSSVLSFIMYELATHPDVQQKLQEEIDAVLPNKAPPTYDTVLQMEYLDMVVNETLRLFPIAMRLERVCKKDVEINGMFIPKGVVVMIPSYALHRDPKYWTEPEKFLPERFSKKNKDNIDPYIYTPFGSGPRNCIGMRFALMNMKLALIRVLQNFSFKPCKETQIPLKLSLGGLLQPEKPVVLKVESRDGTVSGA

For `N#Cc1ccc(OCC2CN(Cc3cccc(C(F)(F)F)c3)C(=O)c3c(ccnc3-c3ccc(OCC(=O)O)cc3)O2)cc1` (centres undefined), the Potency entry in [1], in [2], in experiment [3] and in experiment [5] was “inactive” each time. The Potency in [4] is 39.8 µM (active).

As for `N#CC(C#N)=C(N)/C(C#N)=C/c1cc(O)c(O)c(O)c1`, the Potency entry in experiment [1], in [6], in experiment [3], in experiment [4] and in experiment [5] was “inactive” each time. Moreover, the Potency in experiment [7] is 44.7 µM (active); in experiment [8], 31.6 µM (active); in [9], 112 µM (active).

As for `O=C(Nc1c(C(=O)O)oc2ccccc12)c1ccc(C(F)(F)F)cc1`, the Potency result in experiment [1] and in experiment [3] was “inactive” in each case. Besides, the Potency in [7] is 15.8 µM (active); in experiment [8] it was 25.1 µM (active); in [9], 316 µM (active); in experiment [4], 100 µM (active).

As for `Cc1ncccc1OCC1CN(Cc2cccc(C(F)(F)F)c2)C(=O)c2c(ccnc2-c2ccc(OCC(=O)O)cc2)O1` (centres undefined), the Potency entry in experiment [1], in experiment [2], in experiment [10] and in experiment [5] was “inactive” each time.

Take `CCOC(=O)c1c(-c2ccccc2)oc2ccc(NS(=O)(=O)c3ccc(C(C)C)cc3)cc12`: the Potency in [1] was 46.9 µM (active). For the same compound, in experiment [7], the Potency entry is “inactive”.

For the compound `CN(Cc1cnc2nc(N)nc(N)c2n1)c1ccc(C(=O)NC(CCC(=O)O)C(=O)O)cc1` (centres undefined), the Potency result in experiment [11], in experiment [2], in experiment [10], in experiment [14], in experiment [15] and in [5] was “inactive” throughout. Further, the outcome in experiment [12] and in experiment [13] was inactive. The Potency in experiment [1] is 21.5 µM (active).

Regarding `N#Cc1ccccc1OCC1CN(Cc2cccc(C(F)(F)F)c2)C(=O)c2c(ccnc2-c2ccc(OCC(=O)O)cc2)O1` (centres undefined), the Potency entry in experiment [1], in [2] and in experiment [3] was “inactive” in each case. In addition, the Potency in experiment [9] was 70.8 µM (active); in [4], 56.2 µM (active).

For `CC(C)CN1CC(COc2cccc(C(F)(F)F)c2)Oc2ccnc(-c3ccc(OCC(=O)O)cc3)c2C1=O` (centres undefined), the Potency entry in [1], in experiment [2], in experiment [10] and in experiment [5] was “inactive” each time. The Potency in experiment [4] was 141 µM (active).

Regarding `COc1cc(C2Nc3ccccc3-c3nnc(SCc4ccc(Cl)cc4)nc3O2)ccc1OCC(=O)O` (centres undefined), the Potency entry in [1] and in experiment [3] was “inactive” in each case. The Potency is 28.2 µM (active) in experiment [7], 25.1 µM (active) in [8], 282 µM (active) in experiment [9] and 79.4 µM (active) in experiment [4].

As for `O=C(O)c1cccc(-c2ccc(OC(F)(F)F)cc2)c1`, the Potency entry in experiment [1], in experiment [2], in experiment [3], in [9] and in [5] was “inactive” throughout.

Turning to `N#Cc1ccccc1S(=O)(=O)N[C@H]1CO[C@H]2[C@@H]1OC[C@H]2OC(=O)Nc1ccc(Oc2ccccc2)cc1`, the Potency result in [1], in experiment [2] and in [10] was “inactive” throughout. For the same compound, the Potency in experiment [5] is 7.39 µM (active).

As to `Clc1ccc(-c2nn3c(COc4cccc(OCc5nnc6sc(-c7ccc(Cl)cc7)nn56)c4)nnc3s2)cc1`, the Potency result in experiment [1] and in [5] was “inactive” in each case. Also, the Potency in [2] was 50.1 µM (active); in [8] it was 20 µM (active); in experiment [9], 12.6 µM (active).
